Bioassay records as filed in PubChem BioAssay.
PNC inhibitor: perinucleolar compartment assembly inhibition. AID 2417. PC3M PTB-GFP, PNC prevalence imaging, 16 h; stronger effect = lower value. activity change (PNC), negative = inhibition, % at 10 µM. 140,000 compounds, 3.1% hits;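 active = readout at or below -70, meaning at least 70% loss of cells showing the perinucleolar compartment, a nuclear body marking cancer cells; inconclusive = readout between -30 and a set limit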;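 note: plate controls were DMSO wells for no effect and camptothecin positive control wells for full effect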
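Read-out is percentage of cells bearing a perinucleolar compartment, from automated 20x imaging of fixed, Hoechst-stained PC3M PTB-GFP cells. Cells were seeded 4 h, then exposed 16 h to compound (23 nl of library stock) in duplicate plates.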
HttQ103 aggreg: mutant huntingtin aggregation inhibition; PC12 HttQ103-GFP aggregates, Acumen cytometry, 40 h; Potency, µM (top dose mostly 46.1 µM), for the others: at the highest dose activity change, negative = inhibition, hits mostly inhibitors; 220,000 compounds, 1.1% hits; AID 1688; note: potency is the fitted concentration of half-maximal effect; % is set by controls: 0 for no effect and ±100 for the full control effect; nearly all actives have a fitted effect of over 60% in size
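Ecdysone-promoter PC12 model expressing HTT exon 1 Q103 fused to GFP, induced by tebufenozide at 100 nM final. Compounds titrated; aggregates sized 1–25 µm scored on a 488 nm laser cytometer.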
ALDH1A1 block: blocks purified human ALDH1A1 activity. P00352. Purified ALDH1A1, NADH fluorescence, propionaldehyde substrate. AID 1030. 220,000 compounds, 7.3% hits. Potency, µM (series often up to 75.3 µM), for inactives: at the highest dose activity, negative = inhibition, most hits filed as inhibitors; active = well fitted inhibition curve with a large enough effect, not every such curve was filed as active; inconclusive = small, poorly fitted or top-dose-only effect, or another doubt; inactive = no such curve, though single readings can be large or run the other way;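 note: potency is the fitted concentration of half-maximal effect; plate controls were no enzyme wells and a reference inhibitor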
HTT cytoprotect: cytoprotection in Huntington HTT-Q103 PC12 cell model; Potency, µM (highest dose often 56.4 µM), inactives show cytoprotection (ATP increase), hits mostly activators; 230,000 compounds, 0.14% hits; AID 1471; PC12 HTT-Q103 induced, cytoprotection, ATP luminescence, 40 h; note: potency is the fitted concentration of half-maximal effect; % of control where 0% means no effect; nearly all actives have a fitted effect of over 45% in size
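Quantitative HTS on tebufenozide-induced (100 nM) PC12 cells expressing HTTQ103 exon 1–GFP; compounds tested as a concentration series; survival measured via cellular ATP.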
GoLoco inh red: RGS12 GoLoco-Gai1 interaction inhibition; AID 880; 230,000 compounds, 0.44% hits; Gai1:RGS12 GoLoco peptide FP, rhodamine, 10 min; P63096; Potency, µM (titrated, usually from 61.6 µM), for the others: at the top dose activity, negative = inhibition, usual class: inhibitors; active = well fitted inhibition curve with a large enough effect, not every such curve was filed as active; inactive = no such curve, though single readings can be large or run the other way; note: potency is the fitted concentration of half-maximal effect; % is set by controls: 0 for no effect and ±100 for the full control effect; nearly all actives have a fitted effect of over 30% in size
Target sequence (P63096 whole entry, looked up): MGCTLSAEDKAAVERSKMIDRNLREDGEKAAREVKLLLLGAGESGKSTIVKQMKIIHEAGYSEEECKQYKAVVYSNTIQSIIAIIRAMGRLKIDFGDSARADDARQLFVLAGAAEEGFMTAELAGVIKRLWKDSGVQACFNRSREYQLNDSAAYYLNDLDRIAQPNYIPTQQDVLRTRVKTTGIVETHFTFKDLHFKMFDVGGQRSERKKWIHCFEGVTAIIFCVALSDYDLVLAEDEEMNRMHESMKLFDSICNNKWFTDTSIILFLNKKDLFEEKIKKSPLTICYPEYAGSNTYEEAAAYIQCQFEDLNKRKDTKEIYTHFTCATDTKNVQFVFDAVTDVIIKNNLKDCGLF
HPGD inh: blocks human HPGD enzyme activity | Potency, µM, without a hit: at the highest dose activity change, negative = inhibition, actives largely listed as inhibitors | 150,000 compounds, 4.3% hits | purified HPGD, NADH fluorescence kinetic, PGE2 substrate | P15428; active = well fitted inhibition curve with a large enough effect, not every such curve was filed as active; inconclusive = small, poorly fitted or top-dose-only effect, or another doubt; inactive = no such curve, though single readings can be large or run the other way; note: potency is the fitted concentration of half-maximal effect; % is set by controls: 0 for no effect and ±100 for the full control effect
Target sequence (P15428 whole entry, looked up): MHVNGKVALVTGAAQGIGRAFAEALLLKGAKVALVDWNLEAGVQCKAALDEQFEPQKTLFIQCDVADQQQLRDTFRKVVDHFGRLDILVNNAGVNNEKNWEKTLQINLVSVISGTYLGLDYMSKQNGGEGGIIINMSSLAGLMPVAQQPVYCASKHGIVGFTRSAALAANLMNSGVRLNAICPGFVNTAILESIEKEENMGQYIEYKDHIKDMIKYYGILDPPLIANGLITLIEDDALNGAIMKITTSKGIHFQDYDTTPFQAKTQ
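20 nM HPGD preincubated 15 min at room temperature with compound in 50 mM Tris-HCl pH 8, 0.01% Tween 20. Started with 1 mM NAD+ and 30 uM prostaglandin E2; NADH fluorescence (360/450 nm) read 5 times over 30-s intervals, last minus first.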
Starred values were filed as active, the others as inactive; ? = inconclusive; . = not tested or not shown; [ ] = another dose, or the depositor's remark. A selection: hits, their analogues and other compounds. The true share with any hit is near 11%. Unless noted, calls come from the whole dose curve; as a rule, active = well fitted curve in the direction sought with a large enough effect; inconclusive = small, poorly fitted or top-dose-only effect, or another doubt; inactive = no such curve, though single readings can be large; an effect the other way counts as inactive or inconclusive.

SMILES	PNC inhibitor	HttQ103 aggreg	ALDH1A1 block	HTT cytoprotect	GoLoco inh red	HPGD inh
Cc1csc(N/N=C/c2ccc(O)c([N+](=O)[O-])c2)n1	?	.	?	3%[10 µM]	-18%	?
Cn1c(SCC(=O)N/N=C/c2ccncc2)nc2ccccc21	.	-11%[9.22 µM]	.	7%[10 µM]	5%	.
N#CCc1ccc(C(=O)c2ccccc2F)s1	5	-9%	-81%	-4%[10 µM]	175%	20µM*
CCCc1noc2c1C(c1cc(Br)ccc1F)C(C#N)=C(N)N2 (centres undefined)	.	39%	11µM*	-56%	9%	.
CCc1cccc(NC(=O)c2cc(OC)c(OC)c(OC)c2)c1	.	3%	7%	.	6%	.
O=[N+]([O-])c1cc(-c2nnc(N3CCOCC3)c3ccccc23)ccc1N1CCOCC1	.	-2%	10µM*	.	1%	.
C=C1C[C@H](OC(=O)C(C)(O)CCl)C2C(=C)C(=O)O[C@@H]2C2C1C[C@H](O)[C@]2(O)CCl (some centres undefined)	.	.	18%	.	-3%	-4%
c1ccc(-c2nn3c(Cn4cnc5ccccc54)nnc3s2)cc1	-3	-16%	2.2µM*	7%[10 µM]	-14%	4.5µM*
COc1ccc(S(=O)(=O)N(C)c2ccc(C(=O)NCCC(C)C)cc2)cc1	-23	-7%	-16%	-17%	-2%	2µM*
Cc1ccc(-[n+]2cc(=O)o[nH]2)cc1	.	.	0%[13.5 µM]	-4%[10 µM]	1%[14.2 µM]	-5%
CCN(CC)CCNC(=O)c1c(C)n(-c2ccccc2)c2cc(Br)c(OC)cc12	10	?	0.63µM*	-86%	15%	-6%
CN(C)CCCSc1nc2ccccc2[nH]1	.	.	21%[13.5 µM]	4%[10 µM]	6%[14.2 µM]	2%
C/C(=C\C(=O)O)C(=O)Nc1nccs1	?	0.11µM*	3%	2%	0%	-10%
C=CCn1c(SCc2nc3ccccc3nc2C)nnc1-c1ccoc1C	?	6%	1.6µM*	10%	34%	25µM*
CCc1ccc[n+](-c2[nH]c(=O)sc2/C=N/N=C(\N)[O-])c1	.	45%[9.22 µM]	.	-4%[10 µM]	1%	.
Cc1ccc(S(=O)(=O)N2CCN(c3ccccn3)CC2)cc1	.	8%[9.22 µM]	7%	1%[10 µM]	0%	.
O=C(NCc1n[nH]c(=S)n1-c1cccc(Cl)c1)c1ccc(S(=O)(=O)N2CCCC2)cc1	-29	17%	4.5µM*	-28%	2%	-23%
COc1ccc(NC(=O)CSc2ncnc3c2cnn3Cc2ccccc2)cc1OC	42	12%	?	11%	1%	4%
COCCn1c(=O)cnc2cnc(Oc3ccc(OC)cc3)nc21	.	.	?	-38%	3%	.
Cc1nn(S(=O)(=O)c2ccc(Cl)cc2)c(C)c1Sc1ccc([N+](=O)[O-])cc1	-15	5%	?	-1%[10 µM]	-3%	-17%
Cc1nnc(SCC(=O)NC23CC4CC(CC(C4)C2)C3)n(N)c1=O	.	-16%	?	26%	9%	.
CCc1ccc(NC(=O)CSc2nnc(Cc3cccn3C)n2-c2ccc(OC)cc2)cc1	6	1%	?	6%[10 µM]	2%	-9%
Cc1ccc(/C=C2/NC(=O)N(Cc3ccccc3F)C2=O)o1	20	?	16µM*	20%[10 µM]	-15%	-17%
CCCNS(=O)(=O)c1ccc(OCC(=O)NCCC2=CCCCC2)cc1	-22	4%	11µM*	-6%	10%	1%
CN1CC[C@@]2(CCN3CCc4c(oc5ccccc45)[C@@H]3C2)N(C)C1=O	.	.	.	-2%[1.9 µM]	.	.
SMILES	PNC inhibitor	HttQ103 aggreg	ALDH1A1 block	HTT cytoprotect	GoLoco inh red	HPGD inh
COc1ccc(/C=N/n2cnn(Cc3ccccc3Cl)c2=S)cc1OC	.	?	?	-3%[10 µM]	11%	.
Cc1nc2ccccc2c(=O)n1NS(C)(=O)=O	-112*	17%	11%	-2%	8%	-9%
Cn1c(CCNC(=O)c2ccc(Cl)cc2)n[nH]c1=S	43	14%	-3%	-4%	6%	-9%
Cc1[nH]c2ccccc2c1C(c1ccccn1)N1CCCC1 (centres undefined)	.	13%	-11%	-28%	-2%	.
COc1ccc(/C=N/N=C2/CC(C)(C)Cc3n[nH]c(=O)cc32)cc1	.	?	28µM*	14%[10 µM]	28µM*	.
CCn1c(COc2ccc3c(c2)OCO3)nnc1SCC(=O)c1ccccc1	?	?	?	3%	-17%	22µM*
CCc1c(C)nc(SCC(=O)Nc2ccc(Br)cc2)[nH]c1=O	-4	?	4%	-8%	3%	14µM*
O=C(O)c1cc(-n2nnnc2SCc2ccccc2F)ccc1Cl	.	-5%	10µM*	-9%	4%	.
COc1ccc(CCN(Cc2cc3cccc(C)c3n3nnnc23)C(=O)c2ccncc2)cc1OC	.	-2%[9.22 µM]	2%	36%[10 µM]	1%	.
COc1ccc(N=C2CCS(=O)(=O)c3sccc32)cc1	.	2%[9.22 µM]	10µM*	-1%	14%	.
COc1ccc(C(=O)N2CCCC(c3ccccc3)C2)cc1 (centres undefined)	48	8%[9.22 µM]	?	-10%	3%	16µM*
CC(C)C(=O)NNc1ccc(C(F)(F)F)cn1	.	2%[9.22 µM]	8%	-3%[10 µM]	-2%	.
CCn1ncc(CNC(=O)C2(C)CC2(Cl)Cl)c1C (centres undefined)	?	-4%	-1%	25%[10 µM]	-6%	11µM*
Cc1oc(=O)c(NC(=O)c2ccc(Cl)cc2)cc1C(=O)c1ccccc1	-25	?	3.5µM*	?	18%	32µM*
Cn1nnc(NC(=S)NC(=O)c2ccc(-c3ccc(Br)cc3)o2)n1	.	-11%	7.9µM*	.	8%	.
COC(=O)NC(c1ccco1)C(C(C)=O)C(=O)OC (centres undefined)	.	.	4%[13.5 µM]	-23%[10 µM]	.	.
COc1cccc(C(=O)Nc2cc(C)ccc2NC(=O)COc2ccccc2)c1	20	12%	14µM*	-18%	.	.
Cc1onc(-c2c(Cl)cccc2Cl)c1C(=O)c1ccccc1	.	-3%[9.22 µM]	?	10%[10 µM]	-2%	.
N#CC12COC3(CCCCC3C1(C#N)C#N)OC2=N (centres undefined)	.	-1%[9.22 µM]	.	23%[10 µM]	-2%	.
Cc1ccc(-n2c(N)c(-c3nc4ccccc4n3C)sc2=S)cc1	?	-1%	3.5µM*	3%[10 µM]	-15%	6.3µM*
CN(C)S(=O)(=O)c1ccc(Cl)c(NC(=O)c2ccncc2)c1	1	-21%	11µM*	-2%[10 µM]	23%	-2%
